Reference: PubChem BioAssay AID2685 (National Center for Advancing Translational Sciences (NCATS), 2010)
Among all 320,000 compounds or so, about 2,100 (0.66%) were called active. Roughly 53% stayed inconclusive and do not appear here. The sample holds actives, similar compounds and a random draw of the others, so the mix is not that of the screen. The call rests on the fitted dose curve; in most records, active means well fitted inhibition curve with a large enough effect in the signal ratio, with a control signal flat (not every such curve was filed as active); inconclusive means small, poorly fitted or top-dose-only effect, or effect the other way, or a change in a side signal; inactive means flat fitted curve, though single readings scatter; the % refers to the signal ratio.

assay: qHTS Assay for Lipid Storage Modulators in Drosophila S3 Cells; settings: BODIPY lipid droplet fluorescence, 18-24 h, cells fed with added oleic acid; cell number change: measured here: cell count max response; series mostly up to 46.1 µM;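 on cell number change: cells counted by Cell Tracker Red CMTPX staining in the red channel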
How it was run: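 Drosophila S3 cells loaded with oleic acid (400 uM, as added) and compounds at several concentrations; lipid droplets imaged by 488-nm laser-scanning cytometry, 500–530 nm intensity and object ratio to cell channel. Percent activity normalized to 20 uM Triacsin C.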
Potency means the concentration at half of the fitted maximal effect.

Compound | Potency | cell number change
COc1ccc(NS(=O)(=O)c2ccc(N)c(C(=O)O)c2)cc1 | 20.6 µM (active) | 1.73%
C/C(=N/N=C1/NC(=O)CC(C(=O)Nc2ccccc2)S1)c1cccs1 (stereo not given) | inactive | 1.13%
COc1ccc(NC(=O)CSCC(=O)N=c2sccn2C)cc1 | inactive | 23.3%
O=C(NCc1cccnc1)c1ccc(Cl)c(S(=O)(=O)N2CCOCC2)c1 | inactive | -4.25%
O=C(Nc1cccc(O)c1)c1ccc(NC(=O)C2CCCO2)cc1 (stereo not given) | inactive | -1.32%
O=C(CN1CCCc2ccccc21)NC(=O)NCc1ccco1 | inactive | 15.9%
C=CCc1ccccc1OCCn1nnc2ccccc21 | inactive | -12.8%
CCOC(=O)C(N)CSC1CC(=O)N(c2ccc(C(=O)OC)cc2)C1=O (stereo not given) | inactive | 8.08%
CNNC(=O)C(C)NC(=O)c1ccc(Br)cc1 (stereo not given) | inactive | 10.8%
CCS(=O)(=O)N1CCN(C(=O)c2cccc3ccccc23)CC1 | inactive | 17.9%
CN1CCN(S(=O)(=O)c2cccc(C(=O)Nc3cc(C(F)(F)F)ccc3N3CCCC3)c2)CC1 | inactive | 1.88%
CCc1c(C)nc(N2CCN(c3ccccc3F)CC2)[nH]c1=O | inactive | 15.2%
CCc1cc(=O)oc2cc(OCC(=O)NCCCN3CCCC3=O)c(Cl)cc12 | 16.4 µM (active) | 11.6%
COc1cc2[nH]c(=O)n(Cc3ccc(C(=O)N4CCC(N5CCCCC5)CC4)cc3)c(=O)c2cc1OC | 0.411 µM (active) | -3.59%
O=C(CSc1nnc(NC(=O)c2ccccc2)s1)NC1CCCC1 | inactive | -5.42%
CCOC(=O)C1CCCCN1Cc1cccc(Oc2ccccc2)c1 (stereo not given) | inactive | -1.04%
COc1ccc(Br)cc1C(=O)NC(=S)Nc1ccc2[nH]c(=O)[nH]c2c1 | inactive | -29.5%
Cn1c(=O)c2sccc2n2c(CCCC(=O)NCc3ccco3)nnc12 | inactive | -10.3%
CCCNc1nc(N)nc(-c2cc(Cl)ccc2OC)n1 | inactive | 5.2%
Cn1c(=O)c2c(nc(SCC(=O)N3CCCCCC3)n2C)n(C)c1=O | inactive | 8.11%
COc1ccc(NC2CCCN(C(=O)CSc3ccncc3)C2)cc1 (stereo not given) | 0.231 µM (active) | -29%
COC(=O)CCC(=O)Nc1ccc(Br)cc1 | inactive | -3.41%
CC(C)(C)c1ccc(S(=O)(=O)/N=C2\C=C(NS(=O)(=O)c3ccccc3)C(=O)c3ccccc32)cc1 | inactive | -1.8%
O=C(CCC(=O)OC(C(=O)c1ccccc1)c1ccccc1)Nc1ccccc1 (stereo not given) | 0.731 µM (active) | -23.6%

Compound | Potency | cell number change
Cc1cc2oc(C(=O)N3CCN(CCc4ccccn4)CC3)c(C)c2cc1C | inactive | 
O=C(Nc1ccccc1)c1ccc(CN2CCc3ccccc3C2)cc1 | inactive | 7.26%
Nc1ccc(C(=O)OCCCc2nc3ccccc3[nH]2)cc1 | inactive | 0.404%
COc1ccc(N=C2NC(=O)/C(=C/c3ccco3)S2)cc1 | inactive | 15.8%
CCn1cc([N+](=O)[O-])c(C(=O)Nc2nc(-c3ccc(C)cc3)c(C)s2)n1 | 4.61 µM (active) | 18.4%
CC1(C)Cc2c(c(=S)nc(-c3ccccc3)n2CCO)CO1 | 0.259 µM (active) | -12.1%
CCCCn1nc2cc(C(=O)NCc3ccc(OC)cc3)ccc2c1OCC | inactive | -2.9%
CCOc1cccc(C(=O)Nc2ccc3ccccc3c2)c1 | inactive | 17.9%
COc1cccc(-c2noc(CCCC(=O)N3CCOCC3)n2)c1 | inactive | -4.07%
O=C1/C(=N\S(=O)(=O)c2cccs2)C([n+]2cccc(Cc3ccccc3)c2)=C([O-])c2ccccc21 | 20.6 µM (active) | -9.11%
CC(=O)c1cccc(NC(=O)C2CC(=O)N(Cc3ccccc3)C2)c1 (stereo not given) | inactive | 
NC(=O)c1ccc(NC(=O)CSc2nnc(-c3ccccn3)n2N)cc1 | inactive | 1.07%
COC(=O)CON1C(=O)c2ccccc2C1=O | 25.9 µM (active) | -16.7%
COc1cc(F)c(C2=CC(=O)C[C@H](c3ccc4c(c3)OCO4)C2)cc1F | inactive | -8.29%
O=C(COC(=O)CCOc1ccccc1)NCCC1=CCCCC1 | inactive | 10.9%
Cc1ccc(OCc2cc(C(=O)N(C)Cc3cnn(-c4ccccc4C)c3)no2)cn1 | 23.1 µM (active) | -11.8%
CC(=O)Nc1nc(=O)c2ccccc2s1 | inactive | -8.23%
COc1nc2ccccc2nc1CCC(=O)O | inactive | -4.36%
COc1cccc(CNC(=O)N[C@@H](C)C(=O)O)c1 | inactive | 1.68%
Cc1ccc(NC(=O)CSc2ccc3nnc(-c4cccnc4)n3n2)cc1 | inactive | -9.27%
CCCN=CC1=C(O)CC(c2ccccc2)CC1=O (stereo not given) | inactive | 5.05%
CCOC(=O)[C@H]1[C@H]2COc3ccccc3[C@@H]2N2C(=O)c3cc(OC)ccc3NC(=O)[C@@]12C | inactive | -11.2%
O=C(CN1C(=O)NC2(CCCCCC2)C1=O)NCc1cccs1 | inactive | -8.23%
CCCN(CC1CC1)C(=O)COC(=O)c1oc2ccc(OCC)cc2c1C | 4.61 µM (active) | 2.78%

Compound | Potency | cell number change
CCOC(=O)C1CCCN(S(=O)(=O)c2ccc(Br)s2)C1 (stereo not given) | inactive | -14.8%
COC(C(=O)Nc1ccnn1C1CCN(Cc2ccc(C)s2)CC1)c1ccccc1 (stereo not given) | inactive | -1.51%
Cc1ccc(CN2C(=O)/C(=C3\SC(N4CCOCC4)=NC3=O)c3cc(Br)ccc32)cc1 | inactive | 15.8%
CCCCn1c(-c2ccsc2)nc2c1c(=O)[nH]c(=O)n2CCC | inactive | 26%
O=C(NNC(=O)c1ccccc1O)c1ccc(NS(=O)(=O)c2ccc(F)c(F)c2)cc1 | inactive | 6.77%
Cc1ccc(C(=O)NCc2ccco2)cc1S(=O)(=O)N1CCCC1 | inactive | 15%
CCOc1ccc(C(=O)OCC(=O)N2CC(C)OC(C)C2)cc1OCC (stereo not given) | inactive | -6.35%
O=C(Nc1ccc(NC(=O)c2cccc([N+](=O)[O-])c2)cc1)c1cccc([N+](=O)[O-])c1 | inactive | -4.74%
CCOC(=O)C(NC(=O)N1CCCCC1)(c1ccccc1)C(F)(F)F (stereo not given) | inactive | -0.413%
Cc1cccc(CNC(=O)c2cc(S(=O)(=O)N3CCOCC3)cn2C)c1 | inactive | 14.6%
CCc1nn(CC(=O)NCCCN(CC)CC)c(=O)c2cc3sc(C)cc3n12 | inactive | 7.9%
Cc1nc2c(sc(=S)n2Cc2ccco2)c(=O)n1CC(=O)Nc1ccccc1Cl | inactive | 8.56%
O=C(c1ccco1)N1CCN(c2cc(=O)n(-c3ccc(Cl)cc3)c(=O)[nH]2)CC1 | inactive | 
COc1ccc(/C=C/C(=O)c2ccc(Cl)cc2)c(OC)c1 | inactive | -5.6%
COc1ccc(N2CCN(C(=O)CN3C(=O)NC(C)(C4CC4)C3=O)CC2)cc1 (stereo not given) | inactive | -22.3%
O=c1[nH]cnc2c1cnn2Cc1ccccc1Cl | inactive | 
COCCCNc1nnc(Cc2ccccc2)c2ccccc12 | inactive | -6.27%
CCn1cc([N+](=O)[O-])c(C(=O)Nc2nc(-c3ccc(C)c(C)c3)c(C)s2)n1 | inactive | -14.3%
Cc1nc2cc(C(=O)OCC(=O)Nc3cccc(Cl)c3)ccc2n1-c1ccccc1 | inactive | 16.2%
COc1cccc(N2CCN(c3ccc4nnc(CCC(=O)Nc5cccc(C(C)=O)c5)n4n3)CC2)c1 | inactive | -9.88%
C/C(=N\Nc1cc(N2CCOCC2)nc(C)n1)c1ccc(F)cc1 | inactive | -23.7%
Cn1c(=O)c2c(SCC(=O)NCc3ccco3)nc(-c3ccccc3Cl)nc2n(C)c1=O | 8.91 µM (active) | -20.7%
Cc1nn(Cc2ccccc2Cl)c(C)c1NC(=O)CCCn1nc(C)c([N+](=O)[O-])c1C | inactive | -4.35%
CN(C)CCN(Cc1ccccc1)S(=O)(=O)c1ccc(-c2ccc(=O)[nH]n2)s1 | inactive | 

Compound | Potency | cell number change
O=C1O/C(=C\C(=O)N2CCOCC2)c2ccccc21 | inactive | 1.94%
Cc1ccc(NC(=O)C(C)Sc2nnc(C)n2CC2CCCO2)cc1 (stereo not given) | inactive | 11.7%
CCN1CCc2c(sc(NC(=S)NC(=O)c3ccc(Cl)cc3)c2C(N)=O)C1 | inactive | 6.82%
Cc1ccc(C)c(OCc2nnc(SCC(=O)NCc3ccc4c(c3)OCO4)o2)c1 | inactive | 17.4%
Cc1ncsc1C(=O)Nc1cccc(C(F)(F)F)c1 | inactive | 22.3%
CCCSc1ccc([C@@H]2[C@H]3C(=O)N(CC)C(=O)[C@H]3[C@]3(C(=O)OC)CCCN23)cc1OC | inactive | 11.7%
O=C(Nc1ccccc1NC(=O)c1ccco1)c1ccccc1 | 1.46 µM (active) | -10%
COc1cc(C(=O)OCC(=O)N2CCC(Cc3ccccc3)CC2)cc(OC)c1OC | inactive | 
CCO[C@H]1OC(C(=O)N2CCCCCCC2)=C[C@@H](c2ccccc2)[C@@H]1CCCO | inactive | -2.78%
COC(=O)c1cc(-c2ccccc2)c2c(=O)n(C)c(=O)n(C)c2n1 | inactive | 0.987%
COC(=O)c1sc2ncccc2c1OCc1ccccc1Cl | inactive | -10.8%
CC(C)C(=O)Nc1nc(-c2ccc(S(=O)(=O)N3CCOCC3)cc2)cs1 | 5.17 µM (active) | -31.7%
CC(NC(=O)COC(=O)CCN1C(=O)C2CC=CCC2C1=O)c1ccc(Br)cc1 (stereo not given) | 9.2 µM (active) | 1.69%
C=CCOc1ccccc1CN(CCc1ccccc1)C(=O)c1cccc(S(C)(=O)=O)c1 | 4.11 µM (active) | 1.8%
COc1ccc(C(=O)/C=C/Nc2ccc(S(=O)(=O)Nc3cc(OC)nc(OC)n3)cc2)c(OC)c1 | 29.1 µM (active) | 34.2%
CCOC(=O)C1=C(C)NC(=O)NC1C (stereo not given) | 5.17 µM (active) | -10.2%
O=C(COc1ccc2c(c1)oc(=O)c1ccccc12)NCCCN1CCOCC1 | inactive | 13.8%
CC1CN2C(c3ccc(Cl)cc3)=CSC2=N1 (stereo not given) | inactive | 15.5%
O=S(=O)(c1ccc2c(c1)N(Cc1ccc(Cl)cc1)C1CCCN21)N1CCOCC1 (stereo not given) | inactive | -5.65%
Nc1ccc(-n2nnnc2CN2CCOCC2)cc1 | inactive | 0.0095%
Oc1nc(Nc2ccc(F)cc2)sc1/C=C1\C=Nc2ccccc21 | inactive | -4.17%
